Source: PubChem BioAssay (NCI)
“And” between values parts separate entries of the source, which are not always exact repeats. Identical values can stand only once. About 79,000 compounds went through this panel and 15% of them were active in at least one assay; those are over-represented in the sample as a whole. Where a structure was tested more than once in an assay, its records may differ in their call. The source made the active and inactive calls. No stated cut-off is given here; in the data, active means growth inhibition above about 70%; inactive means the rest.

Key:
[1] = NCI Yeast Anticancer Drug Screen. Data for the rad52 strain (AID 147);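 further: 0% = growth of vehicle-treated control cultures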; settings: S. cerevisiae rad52 mutant growth inhibition, stronger effect = higher value
How it was run: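 Vehicle-treated cultures served as the reference for growth inhibition of compound-exposed yeast bearing a DNA repair mutation.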

[2] = NCI Yeast Anticancer Drug Screen. Data for the wt1 strain (AID 149);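 further: 0% = growth of vehicle-treated wt1 cultures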; settings: S. cerevisiae wt1 strain (SPY 50644) growth inhibition, stronger effect = higher value
How it was run: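 Readout: yeast growth inhibition, normalised to vehicle controls, in the wt1 strain exposed to test compounds.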

[3] = NCI Yeast Anticancer Drug Screen. Data for the rad50EPP+ strain (AID 151);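 further: 0% = growth of vehicle-treated control cultures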; settings: S. cerevisiae rad50 mutant strain, stronger effect = higher value
How it was run: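 In this screen, rad50EPP+ yeast were exposed to compounds. Growth inhibition was scored against vehicle-treated controls.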

[4] = NCI Yeast Anticancer Drug Screen. Data for the mgt1 strain (AID 153); settings: S. cerevisiae mgt1 mutant growth inhibition, stronger effect = higher value
How it was run: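 mgt1 strain exposed; growth vs vehicle control recorded as inhibition.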

[5] = NCI Yeast Anticancer Drug Screen. Data for the rad50 strain (AID 155);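 further: 0% = growth of vehicle-only cultures of the same strain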; settings: S. cerevisiae rad50 strain growth inhibition, stronger effect = higher value
How it was run: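 Compounds were tested on a yeast strain with an engineered DNA damage repair alteration; the reported value is growth inhibition normalised to vehicle treatment.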

[6] = NCI Yeast Anticancer Drug Screen. Data for the mec2-1 strain (AID 157); settings: S. cerevisiae mec2-1 strain, stronger effect = higher value
How it was run: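 Vehicle-treated cultures served as reference for growth inhibition of compound-exposed mec2-1 yeast.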

[7] = NCI Yeast Anticancer Drug Screen. Data for the rad14 strain (AID 159);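 further: 0% = growth of vehicle-treated control cultures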; settings: S. cerevisiae rad14 strain growth inhibition, stronger effect = higher value
How it was run: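 Compound-treated yeast with a defined DNA-repair lesion; growth inhibition normalised to vehicle-treated cultures.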

[8] = NCI Yeast Anticancer Drug Screen. Data for the sgs1 mgt1 strain (AID 161);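 further: 0% = growth of cultures given vehicle only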; settings: S. cerevisiae sgs1 mgt1 strain, stronger effect = higher value
How it was run: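 Inhibition of yeast growth, normalised to vehicle-treated controls, is reported for a strain bearing genetic alterations in DNA damage repair.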

[9] = NCI Yeast Anticancer Drug Screen. Data for the CLN2oe strain (AID 163);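 further: 0% = growth of vehicle-only control cultures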; settings: S. cerevisiae CLN2oe strain, stronger effect = higher value
How it was run: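 Inhibition relative to vehicle-treated yeast is reported. Cells: strain with genetic alteration in cell-cycle control, grown with compound.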

[10] = NCI Yeast Anticancer Drug Screen. Data for the cln2 rad14 strain (AID 165);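 further: 0% = growth equal to vehicle treated cultures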; settings: S. cerevisiae cln2 rad14 strain, stronger effect = higher value
How it was run: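 Each compound was tested on cln2 rad14 yeast. Inhibition of growth was calculated against vehicle-exposed controls.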

[11] = NCI Yeast Anticancer Drug Screen. Data for the bub3 strain (AID 167); settings: S. cerevisiae bub3 mutant strain, stronger effect = higher value
How it was run: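 Growth of a checkpoint-deficient yeast mutant is measured after compound exposure. Values represent inhibition relative to vehicle.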

[12] = NCI Yeast Anticancer Drug Screen. Data for the wt2 strain (AID 169);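 further: 0% = growth of vehicle-treated yeast cultures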; settings: S. cerevisiae wt2 strain growth inhibition, stronger effect = higher value
How it was run: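 Inhibition of yeast growth was determined after compound treatment, normalised to controls receiving only vehicle.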

[13] = NCI Yeast Anticancer Drug Screen. Data for the sgs1 strain (AID 173);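 further: 0% = growth of vehicle-only control cultures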; settings: S. cerevisiae sgs1 mutant, stronger effect = higher value
How it was run: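 Screen format: yeast with repair or checkpoint alterations, compound exposure, growth read relative to vehicle.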

[14] = NCI Yeast Anticancer Drug Screen. Data for the mlh1 rad18 strain (AID 175); settings: S. cerevisiae mlh1 rad18 strain growth inhibition, stronger effect = higher value
How it was run: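 Vehicle-treated cultures served as the reference for growth inhibition in a yeast strain carrying DNA damage repair alterations exposed to each compound.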

[15] = NCI Yeast Anticancer Drug Screen. Data for the rad18 strain (AID 177); settings: S. cerevisiae rad18 mutant growth inhibition, stronger effect = higher value
How it was run: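 Test articles were incubated with altered yeast defective in DNA damage repair. Results are given as inhibition of growth versus vehicle.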

[16] = NCI Yeast Anticancer Drug Screen. Data for the mlh1 strain (AID 171);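 further: 0% = growth of vehicle-treated control cultures of the same strain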; settings: S. cerevisiae mlh1 strain growth inhibition, stronger effect = higher value
How it was run: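 Vehicle-normalised growth inhibition of a repair- or checkpoint-altered yeast strain following compound treatment.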

[17] = at 5.0 µM (retest, dose inferred, filed as 0.5)
[18] = at 50.0 µM (retest, dose inferred, filed as 5.0)

Measured: growth inhibition

O=C(O)C1C2C=CC(C2)C1c1ccccc1 (stereo unspecified)
inactive: [1]; at 1.2 µM -1% | [1]; at 3.7 µM 0% | [1]; at 11.0 µM -2% | [1]; at 33.0 µM -3% | [1]; at 100.0 µM 5% | [2]; at 1.2 µM -3% | [2]; at 3.7 µM -1% | [2]; at 11.0 µM -3% | [2]; at 33.0 µM -9% | [2]; at 100.0 µM 1% | [3]; at 1.2 µM -6% | [3]; at 3.7 µM -8% | [3]; at 11.0 µM -6% | [3]; at 33.0 µM -5% | [3]; at 100.0 µM 0% | [4]; at 1.2 µM -1% | [4]; at 3.7 µM -1% | [4]; at 11.0 µM -4% | [4]; at 33.0 µM -5% | [4]; at 100.0 µM 2% | [5]; at 1.2 µM -1% | [5]; at 3.7 µM 26% | [5]; [17] -1% | [5]; at 11.0 µM 1% | [5]; at 33.0 µM 0% | [5]; [18] 4% | [5]; at 50.0 µM 10.9% and 4.35% | [5]; at 100.0 µM 17% | [6]; at 1.2 µM 0% | [6]; at 3.7 µM 0% | [6]; [17] -1% | [6]; at 11.0 µM 0% | [6]; at 33.0 µM -1% | [6]; [18] 3% | [6]; at 50.0 µM 1.4% and 9.7% | [6]; at 100.0 µM 9% | [7]; at 1.2 µM -5% | [7]; at 3.7 µM -7% | [7]; at 11.0 µM -10% | [7]; at 33.0 µM -11% | [7]; at 100.0 µM -4% | [8]; [17] -3% | [8]; [18] 3% | [8]; at 50.0 µM 7% and -6.6% | [9]; at 1.2 µM -4% | [9]; at 3.7 µM -10% | [9]; at 11.0 µM -4% | [9]; at 33.0 µM -6% | [9]; at 100.0 µM 5% | [10]; [17] -5% | [10]; [18] -5% | [10]; at 50.0 µM -0.2% and 0.6% | [11]; at 1.2 µM 6% | [11]; at 3.7 µM 20% | [11]; [17] 34% | [11]; at 11.0 µM 45% | [12]; at 1.2 µM -2% | [12]; at 3.7 µM 5% | [12]; at 11.0 µM -4% | [12]; at 33.0 µM -3% | [12]; at 100.0 µM 8% | [13]; at 1.2 µM -5% | [13]; at 3.7 µM -5% | [13]; at 11.0 µM -5% | [13]; at 33.0 µM 6% | [13]; at 100.0 µM 40% | [14]; [17] -3% | [14]; [18] 5% | [14]; at 50.0 µM 10.6% and 6.5% | [15]; at 1.2 µM -1% | [15]; at 3.7 µM -3% | [15]; at 11.0 µM -2% | [15]; at 33.0 µM 10% | [15]; at 100.0 µM 60%
active: [11]; at 33.0 µM 73% | [11]; [18] 93% | [11]; at 100.0 µM 85%
30.1% (inactive) and 95.9% (active): [11]; at 50.0 µM

Nc1nnc(N)n1-n1c(N)nnc1N
active: [5]; [18] 92% | [8]; [18] 89% | [14]; [18] 96%
inactive: [1]; at 1.2 µM -2% | [1]; at 3.7 µM -2% | [1]; at 11.0 µM -1% | [1]; at 33.0 µM 0% | [1]; at 100.0 µM 10% | [2]; at 1.2 µM -1% | [2]; at 3.7 µM 2% | [2]; at 11.0 µM -2% | [2]; at 33.0 µM -2% | [2]; at 100.0 µM 2% | [3]; at 1.2 µM 1% | [3]; at 3.7 µM 0% | [3]; at 11.0 µM -5% | [3]; at 33.0 µM -14% | [3]; at 100.0 µM -16% | [4]; at 1.2 µM -3% | [4]; at 3.7 µM -4% | [4]; at 11.0 µM -4% | [4]; at 33.0 µM -2% | [4]; at 100.0 µM 1% | [5]; at 1.2 µM -3% | [5]; at 3.7 µM -1% | [5]; [17] -8% | [5]; at 11.0 µM -3% | [5]; at 33.0 µM 1% | [5]; at 50.0 µM 56.1% | [5]; at 100.0 µM 9% | [6]; at 1.2 µM 1% | [6]; at 3.7 µM 3% | [6]; [17] -22% | [6]; at 11.0 µM 4% | [6]; at 33.0 µM 4% | [6]; [18] 36% | [6]; at 50.0 µM 11.8% | [6]; at 100.0 µM 2% | [7]; at 1.2 µM -3% | [7]; at 3.7 µM -3% | [7]; at 11.0 µM -4% | [7]; at 33.0 µM -6% | [7]; at 100.0 µM 0% | [8]; [17] 2% | [8]; at 50.0 µM 27.9% | [9]; at 1.2 µM -3% | [9]; at 3.7 µM -14% | [9]; at 11.0 µM -8% | [9]; at 33.0 µM -6% | [9]; at 100.0 µM -4% | [10]; [17] -2% | [10]; [18] 31% | [10]; at 50.0 µM -13.2% | [11]; at 1.2 µM -1% | [11]; at 3.7 µM -1% | [11]; [17] -18% | [11]; at 11.0 µM 2% | [11]; at 33.0 µM 3% | [11]; [18] 57% | [11]; at 50.0 µM 1.05% | [11]; at 100.0 µM 0% | [12]; at 1.2 µM -1% | [12]; at 3.7 µM -1% | [12]; at 11.0 µM -5% | [12]; at 33.0 µM -2% | [12]; at 100.0 µM 1% | [16]; at 1.2 µM 0% | [16]; at 3.7 µM 0% | [16]; at 11.0 µM 0% | [16]; at 33.0 µM -1% | [16]; at 100.0 µM 2% | [13]; at 1.2 µM 0% | [13]; at 3.7 µM -1% | [13]; at 11.0 µM -1% | [13]; at 33.0 µM -1% | [13]; at 100.0 µM 4% | [14]; [17] 49% | [14]; at 50.0 µM 19.1% | [15]; at 1.2 µM 0% | [15]; at 3.7 µM -4% | [15]; at 11.0 µM -5% | [15]; at 33.0 µM -4% | [15]; at 100.0 µM 9%
